The values below come from PubChem BioAssay (EPA / NIEHS).

Molecules are shown by their SMILES. Active and inactive are the calls of the source. Rule for the calls: active = hit-call score of the fitted dose curve at least 0.9, where 1 is the maximum; inactive = score below 0.9.

Read-out in this assay: Human Leukocyte Antigen - DR isotype (HLADR), HLA-DRA (gene 3122)
Put plainly: BSK_BE3C_HLADR: BioMAP Diversity Plus: BE3C Assay for Human Leukocyte Antigen - DR isotype (HLADR) Biomarker Activity (AID 2283032). The note with it: primary human bronchial epithelial cells; actives raise or lower the signal. Here is the method: BSK_BE3C is a cell-based, multiplexed-readout assay that uses bronchial epithelial cell, a human lung primary cell, with measurements taken at 24 hours after chemical dosing in a 96-well plate.BSK_BE3C_HLADR is an assay component measured in the BSK_BE3C assay. It measures HLA-DR antibody related to regulation of gene expression using ELISA technology.Data from the assay component BSK_BE3C_HLADR was analyzed into 1 assay endpoint. This assay endpoint, BSK_BE3C_HLADR, was analyzed with bidirectional fitting relative to DMSO as the negative control and baseline of activity. Using a type of binding reporter, gain or loss-of-signal activity can be used to understand changes in the signaling as they relate to the gene HLA-DRA. Furthermore, this assay endpoint can be referred to as a primary readout, because this assay has produced multiple assay endpoints where this one serves a signaling function. To generalize the intended target to other relatable targets, this assay endpoint is annotated to the cell adhesion molecules intended target family, where the subfamily is MHC Class II.
The levels of cell surface (or secreted, indicated by the prefix "s") biomarker endpoints were measured by ELISA. Overt cytotoxicity to cells in confluent adherent cultures (all systems other than the BT system) was assessed by measuring total protein levels using sulforhodamine B (SRB) staining in parallel cultures at the time of biomarker measurements, indicated as SRB endpoints. For proliferation assays for adherent cell types, individual cell types are cultured at sub-confluence and relative cell numbers quantified by SRB staining at time points optimized for each system (48 h: 3C and CASM3C systems; 72 h: BT and HDF3CGF systems; 96 h: SAg system). SRB was performed by staining cells with 0.1% SRB after fixation with 10% TCA and reading wells at 560 nm.Viability and proliferation of PBMC (T cells) was quantified by Alamar Blue reduction for the SAg and BT systems. For PBMC viability (referred to as PBMC Cytotoxicity within the assay endpoint names), cells were plated (75,000/well in a 96-well plate) and then chemical samples added for 1 h before addition of activators, SEB and TSST-1 (20 ng/mL final concentration each). Cells were incubated for 90 h. Then, Alamar Blue (20 uL/well) (Invitrogen, Cat DAL1100) was added for 6 h, and the plates were read with a fluorescence microplate reader at 546/580 nm (excitation/emission). For PBMC proliferation, cells were plated and activated as above but incubated for only 16 h prior to addition of Alamar Blue. Plates were read after 6 h.
As to `CCCCC(CC)CO` (stereo not given), the result was inactive.

As for `C#CC(O)C(CC)CCCC` (stereo not given), the result was inactive.

One may read the AC50 as the midpoint of the concentration-response curve, whichever way the signal moves. In the case of `Cc1c(C)c2c(c(C)c1O)CCC(C)(COc1ccc(CC3SC(=O)NC3=O)cc1)O2` (stereo not given), the AC50 was 15.2 µM (active).

`CC(=O)O`: the outcome was inactive.

Consider `CCCC(=O)O`, for which the result was inactive.

`CC(C)c1cccc(C(C)C)c1NC(=O)NS(=O)(=O)c1cc(C(C)(C)O)co1`: the result was inactive.

On to `Cc1cn([C@H]2C=C[C@@H](CO)O2)c(=O)[nH]c1=O`, for which the result was inactive.

On to `C=CCc1ccc(OC)c(OC)c1`, for which the result was inactive.

For the compound `CC(=O)S[C@H](C(=O)N[C@H]1Cc2ccccc2[C@H]2CCC[C@@H](C(=O)O)N2C1=O)C(C)C`, the result was inactive.

Regarding `CN(C)CCCN(C)CCCN(C)C`, the outcome was inactive.

As for `OCC(CO)n1cnc(-c2ccc(F)cc2)c1-c1ccnc(Oc2ccccc2)n1`, the outcome was inactive.

On to `CS(=O)(=O)c1ccc([C@@H](C[C@H]2CCC(=O)C2)C(=O)Nc2cnccn2)cc1Cl`, for which the outcome was inactive.

As to `C=CCCCCCCCCCCCC`, the result was inactive.

On to `O=C(NS(=O)(=O)/C=C/c1cccs1)c1ccc(F)cc1Br`, for which the result was inactive.

In the case of `NC=O`, the outcome was inactive.

For the compound `CC(C)c1cccc(C(C)C)c1`, the result was inactive.

Regarding `NC1CCCCC1`, the outcome was inactive.

On to `COc1ccc(OC(F)(F)F)cc1CN[C@H]1CCCN[C@H]1c1ccccc1`, for which the result was inactive.

`O=C(O)CC(O)(CC(=O)O)C(=O)O`: the outcome was inactive.

With `COC(=O)CCCC(=O)OC`, the result was inactive.

Take `CC(=O)O[C@]1(C(C)=O)CC[C@H]2[C@@H]3C=C(Cl)C4=CC(=O)[C@@H]5C[C@@H]5[C@]4(C)[C@H]3CC[C@@]21C`: the AC50 is 19.3 µM (active).

As for `CCCCCCCCCCCCCCOS(=O)(=O)O`, the half-maximal activity concentration (AC50) was 20 µM (active).

For the compound `c1ccc2occc2c1`, the result was inactive.

As to `CCCCCCC(C=O)=Cc1ccccc1`, the result was inactive.

As for `Cc1ccc(-c2cc(C(F)(F)F)nn2-c2ccc(S(N)(=O)=O)cc2)cc1`, the AC50 is 33.4 µM (active).

Take `CO[C@@H]1COCC[C@@H]1N[C@@H]1CC[C@@](C(=O)N2CCc3ncc(C(F)(F)F)cc3C2)(C(C)C)C1`: the result was inactive.

As to `CC1(C)C(=O)NC(=O)N1CO`, the outcome was inactive.

On to `CC(=O)OCC(COC(C)=O)OC(C)=O`, for which the result was inactive.

In the case of `O=[Si]=O`, the outcome was inactive.

With `CC(=O)CC(c1ccccc1)c1c(O)c2ccccc2oc1=O` (stereo not given), the outcome was inactive.

Turning to `O=C(O)CN(CC(=O)O)CC(=O)O`, the result was inactive.

Regarding `O=C(Oc1ccccc1)c1cccc(C(=O)Oc2ccccc2)c1`, the result was inactive.

Turning to `CCCCCCCCCCCCCCCCO`, the outcome was inactive.

For `Cc1cc(SC2=C(O)C[C@@](CCc3ccc(N)cc3)(C(C)C)OC2=O)c(C(C)(C)C)cc1CO`, the result was inactive.

Consider `CC1=C(C)S(=O)(=O)CCS1(=O)=O`, for which the outcome was inactive.

Regarding `OCC(O)CO`, the result was inactive.

`Cn1cnc2c1c(=O)[nH]c(=O)n2C`: the result was inactive.

As for `NCCOCCOCCN`, the outcome was inactive.

Take `Oc1ccc(O)cc1`: the result was inactive.

In the case of `CCCCCCCC(=O)OC`, the result was inactive.
